The values that follow come from PMC7819943, “Rice protein-binding microarrays: a tool to detect cis-acting elements near promoter regions in rice”.

Over roughly 68,000 sequences, “fluorescence intensity (a.u.)” has its median near 9,100; the highest 2% begin near 16,000. This is one part of a sample in which the highest values are shown more often than they occur.

OsWRKY34, sequence (Q0JBA9 entry or part of it): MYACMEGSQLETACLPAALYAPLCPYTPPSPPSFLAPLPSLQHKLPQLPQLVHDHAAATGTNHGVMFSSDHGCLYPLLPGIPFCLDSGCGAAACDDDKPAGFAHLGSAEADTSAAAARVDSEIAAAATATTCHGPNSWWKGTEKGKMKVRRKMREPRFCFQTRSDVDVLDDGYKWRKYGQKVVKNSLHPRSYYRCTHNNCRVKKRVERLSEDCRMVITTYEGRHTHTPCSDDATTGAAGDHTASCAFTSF

In the assay the target is OsWRKY34 (Oryza sativa, UniProt Q0JBA9 1-250). As to the kind of experiment: protein-binding microarray (RPBM); PBS, 2% BSA, 51.3 ng/ul salmon testes DNA, 50 uM zinc acetate, 200 nM TF, 25 C, 1 h; high values mean tight binding. The conditions noted are these: protein: recombinant; tags: N-terminal polyhistidine and DsRed monomer fusion (pET32a); label: CyDye5-dUTP incorporated in the synthesized complementary strand; 3' TTTTT single-stranded linker to array surface; dsDNA, one strand shown. In outline:
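Transcription factors were made in E. coli BL21-CodonPlus as N-terminal fusions to a polyhistidine tag and DsRed, then purified on Ni–NTA. After primer extension with Cy5-dUTP and blocking with 2% BSA, a custom Agilent array was exposed for 1 h at 25 °C to 200 nM protein in PBS, 2% BSA, salmon testes DNA and 50 µM zinc acetate. Washed arrays were scanned on an Axon 4000B, and the binding signal is per-feature fluorescence intensity in arbitrary units.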
Consider “CCCTCGTCTTCTTCTCCACGCGACGCCGGTCAAAGTTTGACGGAGTCACCTAGTGCAG”, for which the binding signal is 10700 fluorescence intensity (a.u.).

For “AGCCATCTTAAGTTAGGAACAGTTTCTTTTTTTAGAACTACGGAGTCACCTAGTGCAG”, the binding signal is 8290 fluorescence intensity (a.u.).

Regarding “AAACCATTTTTTTTATCTATTATCCTTTGACTGTTTAATTCGGAGTCACCTAGTGCAG”, the binding signal is 10500 fluorescence intensity (a.u.).

Consider “AAATTTTTATATGCTGTGTATTTTCTATTTTTTTTATTTTCGGAGTCACCTAGTGCAG”, for which the binding signal was 11100 fluorescence intensity (a.u.).

On to “GTGTTTGATTTGCCTCTCTTAAGAACCACTGTGAAAACATCGGAGTCACCTAGTGCAG”, for which the binding signal is 9680 fluorescence intensity (a.u.).

Regarding “CTCGCCGCGTGCTCCTTTACTGCTCTCTGCTCGCGCAGGACGGAGTCACCTAGTGCAG”, the binding signal was 9230 fluorescence intensity (a.u.).

In the case of “CCTCGACCGTCCCCAACCGACGACCCCGTGGTCACGCTCCCGGAGTCACCTAGTGCAG”, the binding signal was 10900 fluorescence intensity (a.u.).

As to “GGTCAATTTAGGGCACACACCAAACCAGCCCTTACAACTTCGGAGTCACCTAGTGCAG”, the binding signal is 8620 fluorescence intensity (a.u.).

As to “AAAAATATATCCAAGCAAATTCACACAGTCAAGTTCACTCCGGAGTCACCTAGTGCAG”, the binding signal was 14800 fluorescence intensity (a.u.).

“GGTTGGTGTGGACCTTGCCCATTGTGAAACTTTGGTCAAACGGAGTCACCTAGTGCAG”: the binding signal is 8070 fluorescence intensity (a.u.).

“TTCGAAATGTTTAACGCCGTTGACTTTTTATCATATGTTTCGGAGTCACCTAGTGCAG”: the binding signal was 35500 fluorescence intensity (a.u.).

With “TTCGAAATGTTTGACGCCGTTGACTTTTTAGCATATGTTTCGGAGTCACCTAGTGCAG”, the binding signal is 13200 fluorescence intensity (a.u.).

Take “CCGTTTCATATTTAAATTGTTTTGACTTTTTTATAGTTAACGGAGTCACCTAGTGCAG”: the binding signal is 8140 fluorescence intensity (a.u.).

For the sequence “TCGAAATGTTTGACGCCGTTGACTTTTTAAGTATATGTTTCGGAGTCACCTAGTGCAG”, the binding signal is 29200 fluorescence intensity (a.u.).

Take “TTCGTTTGACTTTTGCCGTTTCAAATTTGAATTCTCGAAACGGAGTCACCTAGTGCAG”: the binding signal was 9080 fluorescence intensity (a.u.).

In the case of “AGTTTCGAAATATTTGACGCCGTTGACTTTTTATCAAATGCGGAGTCACCTAGTGCAG”, the binding signal was 28300 fluorescence intensity (a.u.).

Take “ACTTATTTTAGTTTGACTTGATTTTTCATCAAATGTTTTTCGGAGTCACCTAGTGCAG”: the binding signal is 10400 fluorescence intensity (a.u.).

For the sequence “TCATGGATTATCTCTTTAATGTATAACGCCGTTGACTTTTCGGAGTCACCTAGTGCAG”, the binding signal was 14300 fluorescence intensity (a.u.).

In the case of “CGTATGCTCCTTAGGTGATACTATGTCCCTATTTGCTTCACGGAGTCACCTAGTGCAG”, the binding signal was 8180 fluorescence intensity (a.u.).

As for “TTTATTATTAGTCTAAGTTTAATACTTCTTATTAGTGTCACGGAGTCACCTAGTGCAG”, the binding signal was 8180 fluorescence intensity (a.u.).

As for “TGATACTTGGCAGGCGTCGTCTCCAAATACCTGACCACTTCGGAGTCACCTAGTGCAG”, the binding signal was 8290 fluorescence intensity (a.u.).

In the case of “AATAGATCACCACATTCAATGCAGTTCTTCCGATTAAATTCGGAGTCACCTAGTGCAG”, the binding signal is 9730 fluorescence intensity (a.u.).

As to “GGTTGCTCAGTTGCCGACACATTTCTGCAGACCCATTTTGCGGAGTCACCTAGTGCAG”, the binding signal was 8080 fluorescence intensity (a.u.).

With “CTGTCCTCTATCGATTGTTCTGACTTGGGTCACCATGTAACGGAGTCACCTAGTGCAG”, the binding signal was 8990 fluorescence intensity (a.u.).

On to “CTCTGACTCTCTGTTCCAATTCCCACACGTTTCTCTCGCGCGGAGTCACCTAGTGCAG”, for which the binding signal was 14800 fluorescence intensity (a.u.).

As to “CCGCCGAGTCACTGCTCTCGTTCTTATCCACACTGCCCGACGGAGTCACCTAGTGCAG”, the binding signal was 9120 fluorescence intensity (a.u.).

Consider “ACGTGTCACCTTCTTATTCGCTGGGTTTTTTCTGGTGGGTCGGAGTCACCTAGTGCAG”, for which the binding signal was 8770 fluorescence intensity (a.u.).

Turning to “TTTCTCACTGTTATATTGTCTAATATCATCTTTCTCTTTTCGGAGTCACCTAGTGCAG”, the binding signal was 9880 fluorescence intensity (a.u.).

Regarding “AGGTAATCATATTGTTGTTATTCGTGGATGGGGTGGGCTCCGGAGTCACCTAGTGCAG”, the binding signal was 16400 fluorescence intensity (a.u.).

In the case of “TTCGTGGATGGGGTGGGCTCTTTCTCACTGTTATATTGTCCGGAGTCACCTAGTGCAG”, the binding signal was 27500 fluorescence intensity (a.u.).

On to “CTTGTCTCTCTTTCTCTTTCTCTCTCTCTCACCTGTTATTCGGAGTCACCTAGTGCAG”, for which the binding signal is 9740 fluorescence intensity (a.u.).

On to “GCTCTTATCCCGAGCTCGTGTCACTGGTGGGGTGGGGCCCCGGAGTCACCTAGTGCAG”, for which the binding signal was 16600 fluorescence intensity (a.u.).

For “ATGGGGTGTTTTTTTTTTCGCTATATTCTCTTAGAACTGTCGGAGTCACCTAGTGCAG”, the binding signal was 18000 fluorescence intensity (a.u.).

In the case of “ATTGGTGGTAATCGGAGGTGGAGGTGGGCGTGATGATCTCCGGAGTCACCTAGTGCAG”, the binding signal was 11100 fluorescence intensity (a.u.).

In the case of “AAGTGTTTTCGTTTTTTTTTCATTCGCTATTATTTTCTTTCGGAGTCACCTAGTGCAG”, the binding signal was 9660 fluorescence intensity (a.u.).

Turning to “TTAGGTGTTTTGTAGTAGTGTAATGGGGCATATTCGTGGGCGGAGTCACCTAGTGCAG”, the binding signal is 8270 fluorescence intensity (a.u.).

For the sequence “CCCACGTATTCCCCACCTTATCTCACTGTCTCGTGGGCCCCGGAGTCACCTAGTGCAG”, the binding signal is 10500 fluorescence intensity (a.u.).

Regarding “TTAGTAGTATATCGTCACCAATTATTGTAGTTAGCTCCACCGGAGTCACCTAGTGCAG”, the binding signal is 9580 fluorescence intensity (a.u.).

Turning to “ATCCGATTTTTTTTCGCAATCTCCGAAATTTCACTTCTATCGGAGTCACCTAGTGCAG”, the binding signal was 11200 fluorescence intensity (a.u.).

Consider “GTCCGCTTCCATTGGGAGCGCGGCTACTGGCTGGGTTTACCGGAGTCACCTAGTGCAG”, for which the binding signal was 8770 fluorescence intensity (a.u.).

With “ATCCTATATTTGTTGCAGTTCATTCATTTCATCACCAGTTCGGAGTCACCTAGTGCAG”, the binding signal is 8840 fluorescence intensity (a.u.).

Take “CGATCTCTCTCTCTCACACACCCGCCTCACCCTCACCGCCCGGAGTCACCTAGTGCAG”: the binding signal was 10800 fluorescence intensity (a.u.).
